Assay results from PubChem BioAssay (EPA / NIEHS).
Where a structure was tested more than once in an assay, its records may differ in their call. Active and inactive are the calls of the source. How the source made its calls: active means hit-call score of the fitted dose curve at least 0.9, where 1 is the maximum; inactive means score below 0.9.

Test: CCTE_Shafer_MEA_dev_network_spike_number: CCTE's Neural Network Formation Assay for Number of Network Spikes, Shafer Lab (AID 2284048);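 further: synchronized bursts across electrodes counted on days 5 7 9 12 and integrated as AUC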;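 on AC50: fit as a loss of signal meaning fewer network spikes than DMSO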
Procedure: CCTE_Shafer_MEA_dev assay is conducted using Axion Biosystems 48 well microelectrode array (MEA) plates and Maestro recording system. Each well of the MEA plate contains a grid of 16 microelectrodes embedded in the culture surface. Electrically active cells, such as neurons, can be cultured over the electrodes, and electrical activity in these cells can be recorded extracellularly. The spontaneous firing of neurons is captured from each electrode on a microsecond timescale providing both temporally and spatially precise data. […] The CCTE_Shafer_MEA_dev assay uses primary cultures of rat cortical neurons. Recordings are made on days post-plating 5, 7, 9 and 12. As these cultures mature over time, neural networks develop functional activity and form cohesive networks in which electrical activity can be highly coordinated. CCTE_Shafer_MEA_dev_network_spike_number is 1 of 19 assay components of the CCTE_Shafer_MEA_dev assay. It measures the number of network spikes (temporally-clustered groups of action potential firing across multiple electrodes) during a recording in a microelectrode array (MEA) using Axion Biosystems Maestro 768 channel amplifier with the AxIS adaptive spike detector. To collapse across multiple recordings made on days post-plating 5, 7, 9 and 12, the trapezoidal area-under-the-curve of the component is calculated.Data from the assay component CCTE_Shafer_MEA_dev_network_spike_number was analyzed into 1 assay endpoint. This assay endpoint, CCTE_Shafer_MEA_dev_network_spike_number, was analyzed in the negative analysis fitting direction relative to DMSO as the negative control and baseline of activity. Using a type of functional reporter, gain or loss-of-signal activity can be used to understand electrical activity.
On the day prior to culture, each well was coated thoroughly with 150 uL of 0.05% polyethyleneimine (PEI, Sigma Cat P3143) in 50 mM HEPES (Sigma Cat H7523) at a pH of 8. The plate was incubated at 37C for one hour. PEI was rinsed out with 500 uL of sterile water three times. Plates were stored at 4C until the day of culture. This culture was plated at a seeding density of 1.5 x 10^5 cells/well on a 48-well MEA plate, prepared as described above. Cells were administered via a 25 uL media/laminin ([…]; Sigma Cat L2020-1MG) drop directly onto the microelectrode array, as adding the cells with the laminin results in better attachment than pre-coating with laminin. After 2 hours, an additional 475 uL of cortical media was added and the cells returned to the incubator. Exposure starts at day 0 of plating and is continued over twelve days of network development until the experiment is terminated. Cells are fed with fresh medium on DIV 5 and 9, following the recordings on those days. The entire volume of media in the well is exchanged and any vehicle or compound treatment is renewed. Complete details are found in OP-NHEERL/ISTD/SBB/TJS/2015-03-r0 (available on request, email shafer.tim@epa.gov). Measurement of the electrical activity is non-invasive, and recordings can be made from the same plate over multiple different days of the culture. In cortical neurons, this allows for the measurement of extracellular action potentials over the period during which networks form in the MEA plate.
For `O=P1(N(CCCl)CCCl)NCCCO1` (stereo not given), the outcome was “inactive”.
In the case of `O=C(O)C(F)(F)OC(F)(F)C(F)(F)OC(F)(F)F`, the outcome is reported as “inactive”.
In the case of `ClC1=C(Cl)C2(Cl)C3C(Cl)C(Cl)CC3C1(Cl)C2(Cl)Cl` (stereo not given), the AC50 is reported as 1980 nM (active).
In the case of `c1ccc(OP(Oc2ccccc2)Oc2ccccc2)cc1`, the outcome is reported as “inactive”.
For `C=CC(=O)OCC(F)(F)C(F)F`, the outcome was “inactive”.
With `CC(O)C(F)(F)C(F)(F)F` (stereo not given) the outcome was “inactive”.
In the case of `OCC(F)(F)OC(F)(F)C(F)(F)OC(F)(F)CO`, the outcome is reported as “inactive”.
With `O=S(=O)(c1ccc(O)cc1)c1ccc(O)cc1` the outcome was “inactive”.
With `CC(C)(C)c1ccccc1OP(=O)(Oc1ccccc1)Oc1ccccc1` the outcome was “inactive”.
In the case of `O=P(Oc1ccccc1)(Oc1ccccc1)Oc1ccccc1`, the outcome is reported as “inactive”.
For `CCOc1ccc(C(C)(C)COCc2cccc(Oc3ccccc3)c2)cc1`, the outcome was “inactive”.
For `CCCCC(CC)COP(=O)(Oc1ccccc1)Oc1ccccc1` (stereo not given), the outcome was “inactive”.
In the case of `O=C(O)C1C(C(=O)O)C2(Cl)C(Cl)=C(Cl)C1(Cl)C2(Cl)Cl` (stereo not given), the outcome is reported as “inactive”.
In the case of `O=C(O)C(F)(F)OC(F)(F)C(F)(F)OC(F)(F)C(=O)O`, the outcome is reported as “inactive”.
With `c1cc2c3c(cccc3c1)CC2` the outcome was “inactive”.
In the case of `OCC(F)(F)OC(F)(F)C(F)(F)OC(F)(F)C(F)(F)OC(F)(F)F`, the outcome is reported as “inactive”.
For `CCC1(c2ccccc2)C(=O)N=C(O)NC1=O` (stereo not given), the outcome was “inactive”.
With `OCC(F)(F)OC(F)(F)C(F)(F)OC(F)(F)C(F)(F)OC(F)(F)CO` the outcome was “inactive”.
For `CCOP(=S)(OCC)SCSCC`, the outcome was “inactive”.
With `CO/N=C(/C(=O)OC)c1ccccc1COc1ccccc1C` the AC50 was 474 nM (active).
For `CCCCC(CC)COC(=O)c1c(Br)c(Br)c(Br)c(Br)c1C(=O)OCC(CC)CCCC` (stereo not given), the outcome was “inactive”.
With `O=C(O)C(F)(OC(F)(F)C(F)(F)C(F)(F)F)C(F)(F)F` (stereo not given) the AC50 was 402 nM (active) and the outcome was “inactive”.
For `O=C(O)C=CC(F)(C(F)(F)F)C(F)(F)F`, the outcome was “inactive”.
In the case of `O=C(O)C(F)(F)C(F)(F)C(=O)O`, the outcome is reported as “inactive”.
